DAX1 inh-1 = blocks DAX1 repression of SF-1 activated StAR promoter; HEK293T StAR-luciferase reporter, SF-1/DAX-1 repression relief; inhibition, % at 6.8 µM; 370,000 compounds, 1.1% hits; AID 652010;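 active means inhibition above the mean over all tested compounds plus 3 SD, cut at about 3.6% in these data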;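 further: higher inhibition means more luminescence from relief of DAX-1 repression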
DAX1 inh-2 = NR0B1 (DAX1) inhibition; HEK293 Gal4-DAX1 luciferase reporter, luminescence; P51843; inhibition, % at 6.75 µM; 340,000 compounds, 0.99% hits; AID 504766;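 active means inhibition above the mean over all tested compounds plus 3 SD, cut at about 4.2% in these data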;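 further: inhibition shows as a rise in luminescence from relieved DAX1 repression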
Target sequence (P51843 207-470 limits assumed): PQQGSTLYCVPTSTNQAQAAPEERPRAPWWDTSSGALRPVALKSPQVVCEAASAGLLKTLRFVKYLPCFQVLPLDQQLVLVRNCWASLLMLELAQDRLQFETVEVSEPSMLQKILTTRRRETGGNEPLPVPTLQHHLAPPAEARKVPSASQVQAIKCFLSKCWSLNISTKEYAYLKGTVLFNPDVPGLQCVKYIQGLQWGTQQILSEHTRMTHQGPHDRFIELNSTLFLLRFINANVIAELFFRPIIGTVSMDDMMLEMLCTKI
SMARCA2 act = increases SMARCA2 function in MMTV reporter cells | MG213 cells, MMTV-luciferase reporter, dexamethasone, overnight | activation, % at 9.1 µM | 370,000 compounds, 1% hits | AID 652017; in the data active means activation above about 7.8%
hgDAF-12 ag = activates the H. glycines DAF-12 receptor ligand-binding domain | HEK293 GAL4-hgDAF12 UAS-luciferase reporter, agonist luminescence; normalized to butyrate control | activation, % at 6.8 µM | 370,000 compounds, 1.8% hits | AID 687014;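 active means activation above a cutoff set at the mean of all screened compounds plus 3 SD, cut at about 10% in these data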
ssDAF-12 act = activators of S. stercoralis DAF-12 nuclear receptor; HEK293 ssDAF-12/GRIP1 lit1-tk-luc reporter, luminescence; % of 3 µM dafachronic acid response; activation, % at 6.8 µM; 370,000 compounds, 1% hits;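 active means activation above the mean over all tested compounds plus 3 SD, cut at about 0.9% in these data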
hcDAF12 agonist = H. contortus DAF-12 activation, primary screen. HEK293 hcDAF-12 lit1-tk-luc reporter, luminescence; 0% DMSO, 100% Δ7-dafachronic acid. activation, % at 6.8 µM. 370,000 compounds, 1.4% hits. AID 652067;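 active means activation above the mean of all tested compounds plus 3 SD, cut at about 5.5% in these data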
Large screens that a line does not name were inactive. Most compounds without a hit are left out; they make up all but 4.8% or so of the library.

N#CCOc1nc(N2CCOCC2)nc(N2CCOCC2)n1	DAX1 inh-2 6.0
O=C1C=CC(=Nc2ccc3c(c2)Cc2cc(F)ccc2-3)O1	hgDAF-12 ag 13
CCN1CCN(C(=O)CCc2nnc(CCc3c[nH]c4ccccc34)o2)[C@@H](C)C1=O	none
Cc1c(C)c2ccc(OCC(=O)N3CCC(C(=O)O)CC3)cc2oc1=O	none
COC(=O)[C@@H](NC(=O)c1ccccc1OC1CCN(S(C)(=O)=O)CC1)C(C)C	none
CCOc1ccc(CCN2C(=S)N([C@@H](CC(C)C)CN3CCCC3CN3C(=S)NC[C@@H]3CC(C)C)C[C@@H]2CC(C)C)cc1 (stereo partly drawn)	DAX1 inh-1 4.4
Cc1ccc(CN2CC(N3CCN(CCO)CC3)CS2(=O)=O)cc1 (stereo not drawn)	none (no result: DAX1 inh-2)
COc1ccc(NC(=O)c2ccc3c(c2)n(C)c(=O)n3C)cc1	DAX1 inh-2 6.4
Cc1cccc(NNC(=S)Nc2c(C)cccc2C)c1	none
CCc1nc(N[C@@H](Cc2c[nH]c3ccccc23)C(=O)O)c2oc3ccccc3c2n1	none
COc1cc(C(=O)OCC(=O)N2CCCC2)cc2c1OCCO2	none
COc1cccc(NC(=O)COC(=O)c2sccc2C)c1	DAX1 inh-1 3.7, DAX1 inh-2 6.2, hgDAF-12 ag 13.1, hcDAF12 agonist 6.4
CN(Cc1ccccc1)C(=O)COc1ccc(C(C)(C)C)cc1	none
COc1ccc(CN(CC#Cc2ccc(C)cc2)C(N)=NC(=O)CCc2ccccc2)c(OC)c1	none (no result: DAX1 inh-2)
COc1c(C(=O)Nc2ccc(Br)cn2)ccc2ccccc12	none
CCOc1ccccc1C(O)C1=CC(=O)c2ccccc2C1=O (stereo not drawn)	hcDAF12 agonist 6.2
CCOC(=O)Cc1csc(NC(=O)c2cnc3sc(C)cn3c2=O)n1	hcDAF12 agonist 6.3
O=C1CCCC/C1=C\Nc1ccc(Cl)cn1	DAX1 inh-2 4.3
Cc1ccc(-c2cc(C(=O)NC3CCCC3)no2)cc1	hgDAF-12 ag 12.8
CCCNC(=O)Nc1nc2ccccc2s1	DAX1 inh-2 4.4, hgDAF-12 ag 12
O=C(O)c1cccc(N/N=C/c2cccnc2)c1	ssDAF-12 act 2.3
CN(C)c1cccc(NC(=O)c2cccc3ccccc23)c1	ssDAF-12 act 1.2, hcDAF12 agonist 6.5
C[C@]12CCC[C@H](O1)c1c(cc3c(c1O)C(=O)c1c(O)cc(O)cc1C3=O)O2	DAX1 inh-2 5.1
COc1ccc(C(CNC(=O)c2ccc(S(=O)(=O)Nc3ccccc3OC)cc2)N2CCCC2)cc1 (stereo not drawn)	DAX1 inh-1 4.2
Cc1cc(CN2CCCC(N3CCc4ccccc4C3)C2)cc(C)c1O (stereo not drawn)	hgDAF-12 ag 11
O=C(CN1CCN(c2ccccc2O)CC1)NC(=O)NCc1ccco1	none
CC(=O)Nc1cc2c(cc1Cl)-c1ccccc1C2O (stereo not drawn)	hcDAF12 agonist 5.9
CCCCCNC(=O)C(c1ccc(-c2ccccc2)cc1)n1c(=O)c(-c2cc3ccccc3[nH]2)nc2ccccc21 (stereo not drawn)	ssDAF-12 act 1.2, hcDAF12 agonist 6.0 (no result: DAX1 inh-2)
Cc1ccc(S(=O)(=O)N(C)Cc2ccc(C(=O)N/N=C/c3ccc(OC(F)F)cc3)cc2)cc1	DAX1 inh-2 6.2
O=C1C(C2=NC(c3ccccn3)C3C(=O)N(c4ccccc4)C(=O)C23)=C(O)c2ccccc21 (stereo not drawn)	DAX1 inh-2 4.3
CCOc1ccc2ccccc2c1CNCCN1CCOCC1	none
O=C(CCN1C(=O)[C@@H]2Cc3ccccc3CN2C1=O)N[C@H](C(=O)O)c1ccccc1	none
COc1cccc(-c2nnc(-c3ccco3)o2)c1	hgDAF-12 ag 12
Nc1[nH]c(N=NC(=O)c2ccccc2O)c2ccccc12	hgDAF-12 ag 12
Cc1cc(=O)[nH]c(SCn2nnc3ccccc3c2=O)n1	none
CCN1C(=O)CCN(C2CCCC2)c2nc(Nc3ccc(C(=O)NC4CCN(C)CC4)cc3OC)ncc21	DAX1 inh-2 8.2
O=C(CSCC(=O)N1CCCCC1)OCC(=O)c1c[nH]c2ccccc12	ssDAF-12 act 1.3
COc1ccc(-c2cc3ncc(C(C)=O)c(C)n3n2)cc1	DAX1 inh-2 4.4
CCOC(=O)c1cc(C(C)=O)c(=O)[nH]c1C	none
CCc1nnc(NC(=O)/C=C/c2ccco2)s1	none
O=C1CCCCCN1CP(=O)(O)CCc1ccccc1	none
Cc1ccc(S(=O)(=O)N2O[C@@H](c3ccccc3)C[C@H]2CON2C(C)(C)CCCC2(C)C)cc1	none (no result: DAX1 inh-1, DAX1 inh-2, SMARCA2 act)
Cc1ccc(C(C(=O)NC(C)(C)C)N(C(=O)CCC(=O)Nc2ccccn2)c2ccccc2F)cc1 (stereo not drawn)	none
N#Cc1ccccc1NC(=O)c1cc(=O)c2ccccc2o1	hgDAF-12 ag 11.0
COc1cccc(CN(C)C(=O)CSCC(=O)Nc2cccc(C)c2)c1OC	none
C=CCNc1nc(Nc2cc(Cl)ccc2OC)nc(OC)n1	none
COc1ccc2ccccc2c1CN1CCN(C)CC1	DAX1 inh-2 4.7
Nc1nc(SCc2ccccc2)c2ncn(C3OC(CO)C(O)C3O)c2n1 (stereo not drawn)	none
Cc1ccc(-c2nc3ccccc3o2)cc1NC(=S)NC(=O)c1cccs1	hgDAF-12 ag 11
O=C1c2ccccc2CCc2ccccc21	none
Cc1c(C(=O)Nc2ccccc2N2CCN(C)CC2)oc2ccc(F)cc12	ssDAF-12 act 1.0
C[C@H]1CN([C@@H](C)CO)C(=O)CCCn2nncc2CO[C@H]1CN(C)S(=O)(=O)c1ccccc1F	none
Cc1ccc(N2CC(C(=O)OCC(=O)Nc3ccccc3C)CC2=O)cc1 (stereo not drawn)	none
O=C(CCc1nc2ccccc2c(=O)[nH]1)N1CCCc2ccccc21	ssDAF-12 act 1.3, hcDAF12 agonist 5.6
NC(=O)C1CCCN(C(=S)NCc2ccc3c(c2)OCO3)C1 (stereo not drawn)	none
CC/C(=N\NC(=O)c1cccnc1)c1ccc2c(c1)OCCO2	none
